# ATXN viability = Viability Counterscreen for Primary qHTS for Inhibitors of ATXN expression. Potency, µM (series often up to 56.7 µM), hits mostly cytotoxic. 400,000 tested, 0.49% active. S2 cells (HEK-293 line with an ATXN2-luciferase reporter) viability, CellTiter-Fluor protease fluorescence, 24 h; further: nearly all actives have a fitted effect of over 40% in size
# RORg inh = qHTS for inhibitors of ROR gamma transcriptional activity; Potency, µM (doses to about 53.6 µM), for the others: at the highest dose activity change, negative = inhibition, hits mostly inhibitors; AID 2551, 2010; Drosophila S2 Gal4-RORgamma UAS-luciferase reporter, 20 h; Nuclear receptor ROR-gamma (Mus musculus), P51450; 310,000 tested, 5.4% active; further: on the % scale 0 is the no-effect control and ±100 the full control effect; nearly all actives have a fitted effect of over 60% in size
# Target sequence (P51450 whole entry, looked up, the tested form may be a part): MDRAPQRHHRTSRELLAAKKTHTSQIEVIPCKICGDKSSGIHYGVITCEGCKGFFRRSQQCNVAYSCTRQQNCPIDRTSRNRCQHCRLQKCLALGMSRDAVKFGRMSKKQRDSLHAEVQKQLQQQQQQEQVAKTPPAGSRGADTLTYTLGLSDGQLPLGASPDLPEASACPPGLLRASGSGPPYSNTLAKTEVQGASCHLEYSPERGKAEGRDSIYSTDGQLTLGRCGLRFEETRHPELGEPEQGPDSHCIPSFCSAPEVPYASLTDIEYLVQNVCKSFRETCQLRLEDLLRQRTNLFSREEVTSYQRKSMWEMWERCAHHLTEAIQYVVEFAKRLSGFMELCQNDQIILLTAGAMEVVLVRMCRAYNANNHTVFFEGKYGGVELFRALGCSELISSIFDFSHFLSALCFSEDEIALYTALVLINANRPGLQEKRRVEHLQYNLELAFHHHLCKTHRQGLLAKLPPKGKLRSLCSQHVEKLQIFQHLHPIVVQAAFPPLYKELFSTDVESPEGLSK
#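 Stable Schneider cell line, Gal4 DNA-binding domain fused to ROR gamma, UAS-luciferase. Cmpd 1 hr RT → CuSO4 700 uM final → 20 hr RT → luciferase reagent 10 min → luminescence.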
# ATXN2 expr inh = Primary qHTS for Inhibitors of ATXN expression; AID 1745845, 2022; 360,000 tested, 0.72% active; HEK-293 ATXN2-luciferase reporter, luminescence, 24 h; Potency, µM (highest dose often 57 µM), for the others: at the highest dose activity change, negative = inhibition, hits mostly inhibitors; further: on the % scale 0 is the no-effect control and ±100 the full control effect; nearly all actives have a fitted effect of over 55% in size
#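 ATXN2-luciferase reporter cells (luciferase flanked by upstream and downstream ATXN2 gene portions) were treated 24 h at 37 °C with compounds at up to 57 uM. SteadyGlo luminescence gave expression; GF-AFC fluorescence gave viability.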
# HepG2 tox = qHTS for Inhibitors of TGF-b: Cytotox Counterscreen. HepG2 CAGA-GFP viability, ATP luminescence, 18 h. Potency, µM (top dose mostly 46.1 µM), for the others: at the highest dose activity change, negative = cytotoxicity, actives largely listed as cytotoxic. 410,000 tested, 0.76% active. AID 588856, 2011
#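 CellTiter-Glo luminescence gave cytotoxicity after 18 hours at 37 degrees C. The cells were HepG2 CAGA-GFP in 1% FBS DMEM, stimulated with 500 pg/mL TGF-beta after compound addition. %Activity was normalised to no-cell wells (complete cell-killing) and DMSO (no toxicity), and curves were fitted and classified.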
# Gal4-VP16 FLuc = VP16 counterscreen qHTS for inhibitors of ROR gamma transcriptional activity | Drosophila S2 Gal4-VP16 UAS-luciferase, luminescence, 20 h | Potency, µM (top dose mostly 53.6 µM), inactives show at the top dose activity, negative = inhibition, usual class: inhibitors | 310,000 tested, 3.5% active;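 further: Gal4-VP16 expression switched on by copper sulfate through the metallothionein promoter; on the % scale 0 is the no-effect control and ±100 the full control effect; nearly all actives have a fitted effect of over 50% in size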
# TGFb inhibitor = qHTS for Inhibitors of TGF-b | HepG2 CAGA-GFP TGF-b/SMAD3 reporter, GFP fluorescence, 18 h; TGF-beta stimulated, 500 pg/mL final | Potency, µM (top dose mostly 46.1 µM), for the others: top-dose activity, negative = inhibition, usual class: inhibitors | 410,000 tested, 1.2% active; further: on the % scale 0 is the no-effect control and ±100 the full control effect; nearly all actives have a fitted effect of over 65% in size
#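 Inhibition was scored as loss of TGF-beta-induced (500 pg/mL final, 18 hours, 37 degrees C) GFP in HEPG2 cells carrying a CAGA-GFP reporter, in DMEM with 1% FBS. Well GFP was summed per cell; Activity was normalised to unstimulated and stimulated DMSO wells, then concentration-response fitting.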
# * = called active by the depositor; i = inactive; ? = inconclusive; · = not tested or not shown; ! = a repeat was not active; [ ] = dose if it differs, or a comment. The list is not random: actives were taken first. Their share in the collection is about 6.3%. The call rests on the fitted dose curve; in most records, active means well fitted curve in the direction sought with a large enough effect; inconclusive means small, poorly fitted or top-dose-only effect, or another doubt; inactive means no such curve, though single readings can be large; an effect the other way counts as inactive or inconclusive. Potency means the concentration at half of the fitted maximal effect.
SMILES,ATXN viability,RORg inh,ATXN2 expr inh,HepG2 tox,Gal4-VP16 FLuc,TGFb inhibitor
CCOC(=O)c1ccc(NC(=S)NN)cc1,i,10µM*,15%,-7%,?,-20%
CCOC(=O)C1=CCN(S(=O)(=O)c2ccc(C)cc2)C1c1cccc(Br)c1 (configuration not stated),?,·,?,-19%,·,?
COc1ccccc1/C=C/C(=O)NC(=S)Nc1ccc(S(=O)(=O)N(C)c2ccccc2)cc1,i,13µM*,-29%,-4%,5%,4%
O=C(/C=C/c1ccccc1Cl)NNC(=O)c1ccncc1,i,·,3%,-39%,·,-24%
COCCNC(=S)N/N=C(\C)c1cc2ccccc2o1,i,5µM*,17%,1%,4.5µM*,22%
Cc1ccc(CNC(=O)C(CC(C)C)NS(=O)(=O)c2ccc3c(c2)oc(=O)n3C)cc1 (configuration not stated),i,·,1%,2%,·,-3%
O=C(C=Cc1ccccc1F)c1ccccc1,·,·,?,-57%,·,11µM*
O=Cc1ccc(O)c2ncccc12,·,1µM*,3.5µM*,4.5µM*,0.56µM*,4µM*
CCN(CC(=O)NCc1ccc(F)cc1)CC(O)COCc1cccc(OC)c1 (configuration not stated),i,15%,-2%,-41%,4%,13µM*
CC1(Cc2ccc(F)cc2)C(=O)Nc2ccc(-c3cccnc3)cc21 (configuration not stated),i,·,14%,-46%,·,-6%
CC(C)CCn1c(SCc2c(F)cccc2Cl)nc2ccsc2c1=O,·,·,·,0%,·,-1%
COc1cc(C)ccc1OCCOCCN(C)Cc1ccccc1,i,-10%,-13%,20µM*,2%,0%
S=C(NCc1ccccn1)Nc1ccccc1,i,14µM*,27%,0%,?,-4%
CC1=CN2C(=N)/C(=C/c3ccc([N+](=O)[O-])o3)C(=O)N=C2S1,·,11µM*,-3%,-55%,5µM*,0%
Oc1ccccc1/C=N/n1c(-c2ccccc2)n[nH]c1=S,·,11µM*,-4%,-23%,-20%,-3%
Cc1cccc(-c2noc(CCC(=O)Nc3ccc(C(N)=O)cc3)n2)c1,i,-7%,-4%,-39%,-6%,6%
Fc1ccccc1NC(=S)Nc1ccc(Br)cc1,i,11µM*,-5%,-9%,?,-25%
Cc1cc(C(=O)CSc2nnc3ccccn23)c(C)n1-c1ccccc1,i,5µM*,-17%,-27%,2.8µM*,7%
CCCCC/C=C\C=C\C(O)CCCCCCCC(=O)O (configuration not stated),·,10%,·,·,0%,·
COc1ccc(Cn2cc(C(=O)c3ccc(Cl)cc3)c(=O)c3cc4c(cc32)OCO4)cc1,?,·,?,-20%,·,?
C=CC[C@@H](CC(=O)N(CCO)Cc1ccccc1)C(=O)N[C@@H](COC(=O)[C@@H](CC=C)Cc1ccc(F)cc1)Cc1ccccc1,?,·,?,-4%,·,-13%
COc1cccc(CNC(=O)Cn2nc(C)c3c(C)n(-c4ccc(C)cc4)nc3c2=O)c1OC,i,25%,-6%,-2%,-10%,-1%
CN(C(=O)CSc1ncnc2scc(-c3ccccc3)c12)C1CCS(=O)(=O)C1 (configuration not stated),i,?,23%,-14%,-2%,-19%
Cc1nc(SCc2nc3ccccc3[nH]2)c2oc3ccccc3c2n1,i,14µM*,5%,1%,?,-4%
CCOc1ccccc1NC(=O)CCC(=O)Nc1ccccc1OCC,i,2%,-18%,-18%,-7%,2%
SMILES,ATXN viability,RORg inh,ATXN2 expr inh,HepG2 tox,Gal4-VP16 FLuc,TGFb inhibitor
COc1ccccc1C(CCNCc1ccc(N(C)C)cc1)c1ccc(OC(C)C)cc1 (configuration not stated),32µM*,?,·,-113%,-15%,?
Nc1ccc(S(=O)(=O)NN=Cc2ccccc2[N+](=O)[O-])cc1,?,·,-6%,1%,·,6%
Cc1cccc(OCCN2CSC(=S)N(C)C2)c1,i,13µM*,-22%,-3%,14µM*,2%
NC(N)=N/N=C/c1ccc(OCc2ccccc2)c(OCc2ccccc2)c1,22µM*,?,22µM*,16µM*,?,18µM*
O=C(Cn1c(SCC(=O)Nc2ccc(F)cc2)nc2ccccc21)NCc1ccc(F)cc1,?,·,-17%,-58%,·,-25%
Fc1ccc(-c2nc3ccc(Cl)cn3c2Cc2ccccc2C(F)(F)F)cc1,i,·,68%,-42%,·,13µM*
CCOC(=O)Cc1nnc(NC(=O)Nc2ccccc2)s1,i,20%,2%,3%,20%,5%
C=C1C(=O)O[C@@H]2C3OC3(C)CC/C=C(\C)CC[C@@H]12 (some centres not stated),·,?,·,·,28µM*,·
CC(=O)CCS(=O)(=O)c1ccc(Oc2ccc(S(=O)(=O)CCC(C)=O)cc2)cc1,i,8.9µM*,26%,5.6µM*,?,?
COc1cccc([C@H]2Oc3ccc(OC)cc3/C(=N\O[C@@H](C)c3cn([C@H](CO)Cc4ccccc4)nn3)[C@@H]2O)c1,·,-2%[10 µM],·,·,1%[10 µM],·
COc1ccc(C(=O)NC(C)c2nc3ccccc3n2C)cc1OC (configuration not stated),i,-12%[0.365 µM],-21%,-12%,·,0%
C=CCNc1nc(-c2c(C)nc3sccn23)cs1,i,?,5%,-16%,-24%,-12%
N#C/C(=C/c1ccc(C(=O)O)cc1)C(=O)Nc1ccccc1,i,-18%,-20%,-19%,-1%,0%
Cc1ccccc1C(=O)NC(C)c1nnc2n1CCN(Cc1ccc(F)cc1)CC2 (configuration not stated),i,·,·,·,·,·
CC(=O)Nc1cc(-c2cccc(C(=O)NCCO)c2)cn2c(-c3cccc(C(F)(F)F)c3)cnc12,32µM*,·,?,-111%,·,?
Cc1cc(C)n(CC(O)Cn2c3ccccc3c3ccccc32)n1 (configuration not stated),i,?,-14%,-23%,?,-17%
COC/C=C/C1=CC2=CC(=O)C(C)(OC(=O)c3cnc4ccccc4n3)C(=O)C2=CN1Cc1ccccc1 (configuration not stated),·,13%,?,-17%,0%,11µM*
C=CC[n+]1c(-c2ccc(OCC)cc2)csc1NNC(=O)Nc1ccccc1,i,16µM*,-19%,-29%,?,?

# Screening results (PubChem)
